Screening results: PubChem, several laboratories
SMARCA2 act: activators of SMARCA2 function | MG213 cells, MMTV-luciferase reporter, dexamethasone, overnight | activation, % at 9.1 µM | 1% of 370,000 active; in the data active = activation above about 7.8%
proKLK7 act: activates the human kallikrein-7 zymogen | P49862 | activation, % at 7 µM | 0.9% of 370,000 active | purified proKLK7, EDANS-DABCYL substrate fluorescence; 100% is mature enzyme control, 0% vehicle;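 active = activation above the mean of all tested compounds plus 3 SD, computed per campaign excluding outliers beyond control limits, cut at about 13% in these data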
Target sequence (P49862 whole entry, looked up): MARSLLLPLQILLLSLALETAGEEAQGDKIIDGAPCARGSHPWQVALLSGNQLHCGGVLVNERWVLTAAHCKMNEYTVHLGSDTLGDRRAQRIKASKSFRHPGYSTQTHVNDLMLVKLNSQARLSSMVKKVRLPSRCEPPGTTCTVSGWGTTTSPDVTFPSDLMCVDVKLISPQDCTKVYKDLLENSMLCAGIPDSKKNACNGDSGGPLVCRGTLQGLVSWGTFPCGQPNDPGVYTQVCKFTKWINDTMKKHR
FAS TE block: inhibitors of human fatty acid synthase thioesterase domain | P49327 | recombinant FAS-TE, OMFH fluorogenic substrate, fluorescence endpoint | inhibition, % at 15 µM | 0.67% of 360,000 active | AID 602261;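 active = compounds whose normalised, plate-corrected inhibition of enzyme fluorescence in the single-dose primary screen is 50% or more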
FXN GAA850 act: activators of GAA850 frataxin (FXN) promoter; HEK293 lucGAA850 FXN promoter luciferase reporter, 24 h; percent of 10 µM SAHA response; activation, % at 6 µM; 0.56% of 360,000 active;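 active = activation above the average of all compounds screened plus 3 SD, cutoff fixed separately per campaign, cut at about 7.5% in these data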
GAA30 FXN cntr: GAA30 FXN promoter activation counter-screen; shares compounds with FXN GAA850 act; HEK293 lucGAA30 FXN promoter luciferase, 24 h; DMSO = 0%, 5 µM ipriflavone = 100%; activation, % at 6 µM; 66% of 1,900 active;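 active = mean activation above the mean of solvent-only control wells plus 3 SD, cut at about 22% in these data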;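 also: counterscreen of GAA850 promoter hits where activity marks nonselective or luminescence artifacts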
GAA850 confirm: GAA850 FXN promoter activation confirmation | activation, % at 6 µM | 86% of 1,900 active | shares compounds with FXN GAA850 act | AID 588351 | HEK293 lucGAA850 FXN promoter luciferase reporter, 24 h; 100% = activation by SAHA;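 active = mean activation above a set limit taken from the primary screen, cut at about 8% in these data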
Each line names hits and unclear results; the compound was inactive in the other large screens (follow-up assays come after a bar, where shown). Sampled rows, rich in hits. Any-hit rate of the full collection: about 2.9%.

O=C(CN1C(=O)S/C(=C\C=C\c2ccccc2)C1=O)Nc1ccc(C(=O)O)cc1	none
CCn1c(SC(C)C)nnc1-c1c[nH]c2ccccc12	none
C=CCn1c(C)cc(C(=O)CN2NS(=O)(=O)c3ccccc3C2=O)c1C	FXN GAA850 act 7.7 | GAA30 FXN cntr inactive | GAA850 confirm 32
COCCN(C(=O)c1ccc(-c2ccc(Cl)cc2)o1)c1c(N)n(CC(C)C)c(=O)[nH]c1=O	none
Cc1sc(NC(=O)C2C3CCC(O3)C2C(=O)O)nc1-c1ccc(CC(C)C)cc1 (stereo unspecified)	FXN GAA850 act 13 | GAA30 FXN cntr 62 | GAA850 confirm 26
CCOC(=O)CN(C(=O)COc1nc(-c2ccccc2)cc(C)c1C#N)c1ccc(C)cc1	none
COc1cc(OC)c(OC)cc1/C=N/Nc1ncnc2c1[nH]c1ccccc12	FXN GAA850 act 7.9 | GAA30 FXN cntr inactive | GAA850 confirm 18.2
CC[C@@]1(C(=O)OC)N[C@H](CN(C)C(=O)Nc2ccc(C(F)(F)F)cc2)[C@@H]2C(=O)N(Cc3ccccc3)C(=O)[C@@H]21	FXN GAA850 act 8.9 | GAA30 FXN cntr 27 | GAA850 confirm 11
Fc1cccc(-n2cc(-c3ccccc3)c3c(=S)nc[nH]c32)c1	FXN GAA850 act 7.9 | GAA30 FXN cntr inactive | GAA850 confirm 18.5
CC[C@@]1(C(=O)OC)N[C@H](CN(C)C(=O)Nc2ccccc2)[C@@H]2C(=O)N(Cc3ccccc3)C(=O)[C@@H]21	FXN GAA850 act 12 | GAA30 FXN cntr inactive | GAA850 confirm inactive
C=CC(=O)Oc1ccc(N2Cc3ccccc3C2=O)cc1	FXN GAA850 act 8.0 (no result: SMARCA2 act, proKLK7 act) | GAA30 FXN cntr 32 | GAA850 confirm inactive
COc1ccc(/C=C2\N=C(c3ccccc3)N(c3ccc(C(=O)O)cc3)C2=O)cc1OC	FXN GAA850 act 9.3 | GAA30 FXN cntr 41.3 | GAA850 confirm 22.8
COc1ccccc1N1CCN(C(=O)c2cc3c(=O)n4ccccc4nc3s2)CC1	none
COc1ccc(N2Cc3ccccc3C2=O)cc1	none
CCC(C)(C)n1nnnc1C(c1ccc(C)cc1)N(Cc1ccco1)Cc1cccs1 (stereo unspecified)	FXN GAA850 act 8.3 | GAA30 FXN cntr inactive | GAA850 confirm 8.8
COc1ccccc1C(C)NCC(=O)NCC(=O)Nc1ccc(F)c(F)c1F (stereo unspecified)	none
COc1ccc(CCNC(=O)c2cc3c(=O)n4cccc(C)c4nc3n(Cc3ccco3)c2=N)cc1OC	FXN GAA850 act 13.2 | GAA30 FXN cntr inactive | GAA850 confirm inactive
Cn1cc([N+](=O)[O-])c(C(=O)Nc2ccc(-c3nc4ccccc4o3)cc2)n1	FXN GAA850 act 8.8 | GAA30 FXN cntr 93.2 | GAA850 confirm 30.7
CC1CCc2c(sc(NC(=O)c3noc4c3CCCC4)c2C(N)=O)C1 (stereo unspecified)	FXN GAA850 act 7.8 | GAA30 FXN cntr 102 | GAA850 confirm 29
CN(C)c1ccc(N2C(=NC(=O)C3CCCO3)SC3CS(=O)(=O)CC32)cc1 (stereo unspecified)	none
CC1S/C(=N/N=C2CCC(C(C)(C)C)CC2)NC1=O (stereo unspecified)	FXN GAA850 act 14.1 | GAA30 FXN cntr 27.9 | GAA850 confirm 7.6
CC(C)Cc1cc(-c2ccco2)c(C#N)c(N)n1	FXN GAA850 act 8.2 (no result: SMARCA2 act, proKLK7 act) | GAA30 FXN cntr inactive | GAA850 confirm 18.4
CCCCNc1ccc2c(c1)OC[C@H](C)NS2(=O)=O	none (no result: FAS TE block, FXN GAA850 act)
O=C(Nc1ccc(Cl)cc1)Nc1cccnc1	FXN GAA850 act 8.4 | GAA30 FXN cntr 63 | GAA850 confirm 21
O=C(OC(C(=O)Nc1ccc(Cl)cc1C(F)(F)F)c1ccccc1)c1c(Cl)cccc1Cl (stereo unspecified)	FXN GAA850 act 11 | GAA30 FXN cntr inactive | GAA850 confirm 11
COc1cc(/C=C2/NC(=O)NC2=O)ccc1OCC(=O)Nc1ccc(F)cc1	none
COc1cccc(-n2cnc3sc(C)c(C)c3c2=O)c1	FXN GAA850 act 9.3 | GAA30 FXN cntr 59 | GAA850 confirm 24
O=[N+]([O-])c1ccc(S(=O)(=O)c2cccc(C(F)(F)F)c2)nc1	FXN GAA850 act 14 (no result: SMARCA2 act, proKLK7 act) | GAA30 FXN cntr inactive | GAA850 confirm inactive
O=C(OCc1cccc(F)c1)c1ccc2c(c1)-c1ccccc1C2=O	none
Cc1ccc(S(=O)(=O)Nc2ccc3c(c2)C(=O)N([C@H](C)CO)C[C@H](C)[C@@H](CN(C)C(=O)NC2CCCCC2)OCCCC[C@@H](C)O3)cc1	none
COc1cc(/C=C2/CCC/C(=C\c3cc(O)c(OC)c(Cl)c3)C2=O)cc(Cl)c1O	none
O=C(Cc1ccccc1)NCC(=O)N1CCN(Cc2cccc(Cl)c2)CC1	none
CCN(C[C@H]1N[C@@](C)(C(=O)OC)[C@H]2C(=O)N(Cc3ccccc3)C(=O)[C@@H]12)C(=O)Nc1ccc(Cl)cc1	FXN GAA850 act 14.2 | GAA30 FXN cntr 36.9 | GAA850 confirm 14.7
CCc1cccc(C)c1NC(=O)CN1C(=O)c2ccccc2S1(=O)=O	FXN GAA850 act 17.5 | GAA30 FXN cntr inactive | GAA850 confirm inactive
Cc1ccc(NC(=O)CSCC(=O)Nc2ccccc2N2CCCCC2)cc1	FXN GAA850 act 12 | GAA30 FXN cntr inactive | GAA850 confirm 13
O=C(CCl)Nc1cc(S(=O)(=O)N2CCCCCC2)ccc1Cl	FXN GAA850 act 10.8 | GAA30 FXN cntr inactive | GAA850 confirm 13.8
N#CC(Cc1ccccc1)(Cc1ccccc1)C(=O)NN	none
O=C(c1cccc(S(=O)(=O)NCc2ccc3c(c2)OCO3)c1)N1CCCC1	none
Clc1ccccc1CSc1ncn(-c2ccccc2)n1	FXN GAA850 act 8.4 | GAA30 FXN cntr 104 | GAA850 confirm 35
COc1ccc(C(CNC(=O)c2cccc(S(=O)(=O)N3CCCC(C)C3)c2)N(C)C)cc1 (stereo unspecified)	none
Cc1cccn2c(=O)c3cc(C(=O)NC4CCCCC4)c(=N)n(CCN4CCOCC4)c3nc12	none
Cc1cc(C(=O)NNC(=O)Nc2ccccc2)no1	none
CN(C)c1ccc(C(=O)/C=C/c2cccnc2)cc1	FXN GAA850 act 8.8 | GAA30 FXN cntr 119.1 | GAA850 confirm 37.4
CCCCNC(=O)c1nc(C2CCN(S(=O)(=O)c3csc(C(=O)O)c3)CC2)oc1-c1ccccc1	none (no result: FXN GAA850 act)
O=C(NCCCN1CCOCC1)c1ccc2c(c1)N(Cc1ccc(F)cc1)CCS2	none
COc1ccccc1NS(=O)(=O)c1cc(NC(=O)Nc2ccc(Cl)cc2Cl)ccc1N1CCCCC1	none
C(=C1c2ccccc2-c2ccccc21)c1ccncc1	none
Cc1onc(-c2c(F)cccc2Cl)c1-c1nnc(-c2cccc3ccccc23)o1	none
COc1nc(N)nc(NC(=O)c2cccs2)c1N=O	FXN GAA850 act 15.7 | GAA30 FXN cntr inactive | GAA850 confirm 31.1
Cc1cc(C)n2cc(CSc3nc4ccccc4s3)nc2n1	FXN GAA850 act 7.7 | GAA30 FXN cntr 98.5 | GAA850 confirm 29.7
O=C1NC2(CCCCCC2)C(=O)N1Cc1ccc(Cl)cc1Cl	none
O=C(Nc1ccccc1Cl)c1ccccc1CC(O)(c1ccccc1)c1ccccc1	FXN GAA850 act 14.2 | GAA30 FXN cntr inactive | GAA850 confirm 12.0
